Test results published in ChEMBL document CHEMBL1201862, “PubChem BioAssay data set” (2004).
About 4,000 (6.9%) of roughly 58,000 sequences were called active. No stated cut-off is given here; in the data, active = GI50 up to about 1.1 µM and inactive = higher. The list is a sample of the results. Entries with a potency or affinity are not part of this list.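 Interpolation was linear, between the two tested concentrations surrounding the appropriate level; five concentrations were tested over 48 hours in 96-well plates. Abbreviation: GI50, concentration required for 50% inhibition of growth.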

system: SF-295; experiment: NCI tumour cell line growth inhibition, 48 h

Row | Substance | GI50
1 | mu-(1,7-nanodiamine-N,N')bis-(cis-aminedichloroplatimum (II)), CHEMBL2146215 | 14.3 µM
2 | [Bis(aminomethyl)tetramethylenesilane]dichloropaltinum(II), CHEMBL2146205 | 27.7 µM
3 | [Bis(aminomethyl)pentamethylenesilane]tetrachloropaltinum(IV), CHEMBL2146204 | 3.3 µM
4 | [Bis(aminomethyl)dimethylsilane]tetrachloroplatinum(IV), CHEMBL2146190 | 4.39 µM
5 | [Bis(aminomethyl)pentamethylenesilane]dichloropaltinum(II), CHEMBL2146202 | 2.65 µM
6 | cis-Bis[[(trimethylsilyl)methyl]amino]tetrachloroplatinum(IV), CHEMBL2146191 | 13.7 µM
7 | [Bis(aminomethyl)tetramethylenesilane]tetrachloropaltinum(IV), CHEMBL2146189 | 5.25 µM
8 | [Bis(aminomethyl)ethylmethylsilane]tetrachloroplatinum(IV), CHEMBL2146192 | 3.17 µM
9 | [Bis(aminomethyl)dimethylsilane]dichloroplatinum (II), CHEMBL2146201 | 11.9 µM
10 | CISPLATIN, CHEMBL11359 | 0.912 µM
11 | [Bis(aminomethyl)diethylsilane]tetrachloroplatinum(IV), CHEMBL2146203 | 3.37 µM
